# Source: PubChem
# Only some compounds are listed: those with a hit (about 2.1% of all), similar ones and a draw of the others.
# PrPC surface inh = inhibitors of human cell surface prion protein PrPC; P04156; TR-FRET read-out; inhibition, % at 13.8 µM; 370,000 tested, 0.43% active; AID 720596; in the data active means inhibition above about 24%; further: 0% = median of the test wells and 100% = reference compound wells
# BJeLR lethal = BJeLR cell viability loss; inhibition, % (no concentration beside the values); 300,000 tested, 0.17% active; AID 1554; BJeLR (HRASV12) viability, CellTiter-Glo ATP luminescence, 48 h; in the data active means inhibition above about 50%
# MazF activator = activators of E. coli MazEF toxin-antitoxin RNase | P0AE70 | FAM/BHQ RNA-DNA oligo cleavage fluorescence, 5 h | activation, % at 20 µM | 350,000 tested, 0.32% active | AID 504720; in the data active means activation above about 50%
# Target sequence (P0AE70 whole entry, looked up): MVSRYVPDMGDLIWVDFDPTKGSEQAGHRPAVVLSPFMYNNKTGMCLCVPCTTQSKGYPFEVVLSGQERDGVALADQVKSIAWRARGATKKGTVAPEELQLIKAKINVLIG
# VHR inh abs = inhibitors of human VHR1 phosphatase (DUSP3); P51452; inhibition, % at 13.3 µM; recombinant VHR phosphatase, pNPP absorbance; 290,000 tested, 0.52% active; AID 1654; in the data active means inhibition above about 50%
# Target sequence (P51452 whole entry, looked up): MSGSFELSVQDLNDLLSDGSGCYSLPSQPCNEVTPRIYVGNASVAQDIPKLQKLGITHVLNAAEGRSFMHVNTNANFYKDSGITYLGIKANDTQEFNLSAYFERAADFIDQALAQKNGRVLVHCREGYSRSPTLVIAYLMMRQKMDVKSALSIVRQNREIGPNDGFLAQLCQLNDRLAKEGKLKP
# PfHsp40 yeast = rescue of PfHsp40-mediated yeast toxicity; S. cerevisiae expressing PfHsp40, growth rescue, ATP luminescence; growth rescue, % at 12.5 µM; 340,000 tested, 0.68% active; in the data active means growth rescue above about 28%, passing the limit was not always enough;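 further: yeast W303a lacking pdr1 and pdr3 grown in galactose medium; growth measured after three days at 30 °C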
# PrP 5UTR inh = inhibition of PrP 5' UTR reporter expression. cell-based PrP 5' UTR mRNA reporter, plate reader. inhibition, % (concentration not given with the values). 340,000 tested, 0.35% active; in the data active means inhibition above about 52%; further: 0 = median of the neutral control wells
# Active calls of the source: *; x = no result given; ! = a repeat was not active.
SMILES,PrPC surface inh,BJeLR lethal,MazF activator,VHR inh abs,PfHsp40 yeast,PrP 5UTR inh
NC(=O)C1CC12c1ccccc1-c1ccccc12 (configuration not stated),-3,-4,5,6,0,-4
Cc1cccc(NS(=O)(=O)c2cccc3nsnc23)c1,-20,0,9,20,1,-12
COc1ccc(/C=C2/SC(=S)N(CCC(=O)O)C2=O)cc1,-8,24,-1,8,0,63*
O=C(CSc1nc(-c2ccccc2)nc2ccccc12)Nc1nccs1,3,-17,136*,38,-1,-18
O=C(CCN1C(=O)c2ccccc2C1=O)NC(=S)Nc1cccc(Cl)c1,5,-2,6,20,66*,-10
COc1ccc(C)cc1NC(=O)COC(=O)c1ccc([N+](=O)[O-])o1,-16,5,-12,7,77*,-36
COc1ccc(N2CCCC2)c(NC(=O)c2ccc(Br)o2)c1,-15,-6,63*,7,0,-31
CCC(C)n1ncn(-c2ccc(N3CCN(c4ccc(OCC5COC(Cn6cncn6)(c6ccc(Cl)cc6Cl)O5)cc4)CC3)cc2)c1=O (configuration not stated),-3,6,1,-6,181*!,14
CCC(C)(C)NC(=O)c1sccc1Oc1ccc(F)cc1[N+](=O)[O-],-6,6,7,51*,0,-19
O=C(CN1C(=O)/C(=C/c2ccccc2)SC1=S)N1CCN(CCc2ccccn2)CC1,-6,1,0,6,1,-7
COc1ccc(/C=C2\SC(=S)N(CCCC(=O)Nc3cc(C)on3)C2=O)cc1OC,-1,0,150*,10,-1,-14
CC(C(=O)N1CCCc2c1c(=O)oc1ccc(O)cc21)N1CCc2ccccc2C1 (configuration not stated),x,-2,5,56*,-1,-17
CC(C)C[C@H](NC(=O)N1c2ccccc2NC(=O)[C@@H]1C(C)C)C(=O)N[C@@H](Cc1ccccc1)C(=O)O,-2,-1,1,0,0,-38
O=C(CN1CCCC1)N/N=C/c1c(O)ccc2ccccc12,3,11,-29,25,52*,28
CCC(CC)NC(=O)CCc1nc2ccccc2c(=O)[nH]1,5,4,3,51*,-2,x
CCOC(=O)C1CCCN(C2=NC(=O)/C(=C/c3ccc(N(C)C)cc3)S2)C1 (configuration not stated),-20,-4,-176,53*,-1,1
Cc1ccccc1C(=O)NNC(=S)NC(=O)c1ccccc1,3,-4,9,-5,169*,-3
NC(=O)c1ccc(O)c2ncccc12,-11,x,x,x,x,x
C#CCNC(=O)C[C@H]1C[C@@]2(C(=O)OC)C(=C[C@H](COCc3ccccc3)O[C@@H]2C)N(CCCCCCCC)C1=O,-8,x,x,x,x,x
Cc1onc(-c2ccccc2Cl)c1C(=O)Nc1nnc(-c2ccc(F)cc2)s1,3,15,5,12,-1,-23
CCCCc1c(C)c(C#N)c2nc3ccccc3n2c1Cl,x,128*,x,12,x,x
Cc1ccc(CN2CCCCC(NC(=O)Nc3cccc(F)c3)C2=O)cc1 (configuration not stated),21,x,x,x,x,x
CCN(CC)S(=O)(=O)c1ccc(N2CCOCC2)c(NC(=O)C(=O)c2c(-c3ccccc3)cc3ccccn23)c1,-1,-8,1,23,130*,-20
COc1cc2c(cc1OC)-c1nc3ccccc3c(=O)n1C(C)(C)C2,-3,6,-2,-4,2,-9
COc1ccc2c(c1)c(=O)oc1cc(OC(C(=O)O)c3ccccc3)ccc12 (configuration not stated),5,0,11,-2,0,-28
Cc1cc(C)n(-c2ccc(C(=O)NCC(c3ccco3)N3CCCC3)cc2)n1 (configuration not stated),-8,x,-6,x,-1,-9
CCn1c(NC(=O)c2cccc(Cn3cc(Cl)cn3)c2)nc2ccccc21,-5,16,10,51*,0,-30
CCn1c(=O)c(C(=O)NNC(=O)c2ccccc2Cl)c(O)c2ccccc21,5,3,9,11,34*,-23
COc1ccc(-n2ncc3c2CC(C)(C)CC3NC(=O)CCN2CCCCC2=O)cc1 (configuration not stated),1,-1,-24,2,1,8
COc1ccc(/C=N/NC(=O)C(=O)N2CCCCCC2)cc1[N+](=O)[O-],-13,-2,6,23,0,6
